Publication PMC7826789 (International Journal of Molecular Sciences, 2021)

Legend:
Conditions in all cases: Compound Concentration (nM):1000
[1] = system: T1, RSK3(Kin.Dom.1-N-terminal)
T1 construct: gene RPS6KA2

[2] = system: T2, RSK3(Kin.Dom.2-C-terminal)
T2 construct: gene RPS6KA2

[3] = system: T3, RSK4(Kin.Dom.1-N-terminal)
T3 construct: gene RPS6KA6

[4] = system: T4, RSK4(Kin.Dom.2-C-terminal)
T4 construct: gene RPS6KA6

S6K1 = system: T5, S6K1
T5 construct: gene RPS6KB1

SBK1 = system: SBK1
SGK2 = system: SGK2
SGK3 = system: SGK3
SGK = system: T6, SGK
T6 construct: gene SGK1

SIK2 = system: SIK2
SIK = system: T7, SIK
T7 construct: gene SIK1

SLK = system: SLK
SNARK = system: T8, SNARK
T8 construct: gene NUAK2

SNRK = system: SNRK
SRC = system: SRC
SRMS = system: SRMS
SRPK1 = system: SRPK1
SRPK2 = system: SRPK2
SRPK3 = system: SRPK3
STK16 = system: STK16
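Also: KINOMEscan scanMAX binding as percent activity remaining versus control; lower means stronger binding.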

| SMILES | Percent Control [1] [%] | Percent Control [2] [%] | Percent Control [3] [%] | Percent Control [4] [%] | Percent Control (S6K1) [%] | Percent Control (SBK1) [%] | Percent Control (SGK2) [%] | Percent Control (SGK3) [%] | Percent Control (SGK) [%] | Percent Control (SIK2) [%] | Percent Control (SIK) [%] | Percent Control (SLK) [%] | Percent Control (SNARK) [%] | Percent Control (SNRK) [%] | Percent Control (SRC) [%] | Percent Control (SRMS) [%] | Percent Control (SRPK1) [%] | Percent Control (SRPK2) [%] | Percent Control (SRPK3) [%] | Percent Control (STK16) [%] |
| --- | --- | --- | --- | --- | --- | --- | --- | --- | --- | --- | --- | --- | --- | --- | --- | --- | --- | --- | --- | --- |
| CC1=C(C(=O)Nc2ccc3[nH]ncc3c2)C(c2ccc3ccccc3c2)CC(=O)N1 (stereo not shown) [GSK270822A] | 84 | 100 | 67 | 95 | 67 | 48 | 69 | 42 | 69 | 86 | 100 | 83 | 7.1 | 95 | 74 | 100 | 85 | 100 | 100 | 88 |
| COc1cc(/C=N/Nc2ncnc3[nH]ncc23)ccc1O [GW578748X] | 100 | 100 | 45 | 100 | 40 | 16 | 40 | 7.1 | 1.5 | 83 | 87 | 100 | 36 | 100 | 22 | 39 | 97 | 91 | 98 | 32 |
| COc1ccccc1-c1cc(/C=C2\C(=O)Nc3ncc(Br)cc32)cc(Br)c1O [GW442130X] | 100 | 100 | 100 | 100 | 100 | 95 | 85 | 94 | 71 | 100 | 100 | 100 | 89 | 100 | 91 | 100 | 100 | 100 | 100 | 87 |
| Nc1ncnc2occ(-c3ccc(NC(=O)Nc4cc(C(F)(F)F)ccc4F)cc3)c12 [GW770249X] | 66 | 59 | 87 | 100 | 21 | 100 | 100 | 83 | 100 | 100 | 100 | 6.3 | 87 | 100 | 92 | 91 | 74 | 76 | 63 | 97 |
| CN1CCN(C(=O)c2ccc(NC(=O)Nc3ccc(N(C)c4ccnc(Nc5ccc(CS(C)(=O)=O)cc5)n4)cc3)cc2)CC1.Cl [GW830263A] | 84 | 89 | 74 | 84 | 37 | 65 | 73 | 79 | 57 | 56 | 92 | 8.9 | 39 | 78 | 100 | 77 | 2.3 | 80 | 7.7 | 15 |
| O=C(Nc1n[nH]c2nc(-c3ccc(O)cc3)c(Br)cc12)C1CC1 [SB-725317] | 96 | 100 | 19 | 100 | 100 | 100 | 100 | 88 | 100 | 100 | 100 | 41 | 100 | 100 | 100 | 100 | 100 | 100 | 100 | 76 |
| COc1ccc2c(-c3ccnc(Nc4cccc(OC(F)(F)F)c4)n3)cnn2n1 [GW810372X] | 100 | 99 | 99 | 100 | 87 | 100 | 100 | 79 | 100 | 100 | 100 | 100 | 73 | 98 | 100 | 99 | 88 | 87 | 92 | 9.4 |
| NS(=O)(=O)c1ccc(N/N=C2\C(=O)Nc3ccc(-c4cnco4)cc32)cc1 [GW276655] | 100 | 87 | 61 | 90 | 100 | 76 | 76 | 53 | 38 | 100 | 77 | 86 | 49 | 55 | 83 | 73 | 100 | 100 | 76 | 46 |
| Cc1cc(O)cc(C)c1/C=C/c1cncc(C(N)=O)c1 [GW435821X] | 100 | 100 | 96 | 100 | 100 | 100 | 100 | 84 | 100 | 53 | 38 | 100 | 92 | 100 | 57 | 38 | 88 | 100 | 85 | 98 |
| NS(=O)(=O)c1ccc(N/N=C2\C(=O)Nc3ccc(C(=O)NCCc4c[nH]cn4)cc32)cc1 [GW300660X] | 100 | 100 | 45 | 100 | 76 | 100 | 100 | 12 | 26 | 100 | 100 | 100 | 6.9 | 100 | 100 | 90 | 86 | 100 | 76 | 34 |
| CN(C)c1cc2c(Nc3ccc4c(cnn4Cc4ccccc4)c3)ncnc2cn1 [GW282974X] | 100 | 93 | 75 | 74 | 95 | 100 | 99 | 99 | 98 | 71 | 29 | 81 | 100 | 88 | 100 | 74 | 82 | 100 | 97 | 88 |
| NS(=O)(=O)c1ccc(Nc2ncc(-c3ccccc3)o2)cc1 [GW572399X] | 100 | 100 | 96 | 100 | 100 | 100 | 93 | 60 | 48 | 100 | 100 | 100 | 79 | 100 | 100 | 100 | 94 | 100 | 98 | 31 |
| COc1cc2ncnc(Nc3ccc4c(cnn4Cc4ccccc4)c3)c2cc1OC.Cl [GW282449A] | 100 | 100 | 92 | 100 | 100 | 100 | 100 | 100 | 100 | 68 | 100 | 77 | 100 | 100 | 100 | 50 | 92 | 100 | 97 | 100 |
| CC1=C(C(=O)Nc2ccc3[nH]ncc3c2)C(c2ccc(Cl)c(Cl)c2)CC(=O)N1 (stereo not shown) [GSK299115A] | 100 | 89 | 69 | 80 | 67 | 73 | 81 | 48 | 72 | 87 | 97 | 98 | 25 | 100 | 80 | 88 | 99 | 100 | 90 | 85 |
| C[C@@H](Oc1cc(-n2cnc3ccc(OC4CCN(C)CC4)cc32)sc1C(N)=O)c1ccccc1Cl [GSK579289A] | 48 | 67 | 19 | 80 | 62 | 62 | 100 | 84 | 90 | 100 | 100 | 7.9 | 1 | 59 | 100 | 94 | 92 | 86 | 100 | 69 |
| Cl.O=C(O[C@H]1CN[C@H](C#Cc2cc3ncnc(Nc4ccc5c(cnn5Cc5ccccc5)c4)c3s2)C1)N1CCOCC1 [GSK200398A] | 92 | 89 | 80 | 83 | 100 | 100 | 97 | 99 | 99 | 69 | 100 | 98 | 100 | 100 | 100 | 92 | 84 | 85 | 100 | 100 |
| Cl.O=C(Nc1ccc(Oc2ccc3[nH]c(NC(=O)c4ccccc4)nc3c2)cc1)Nc1cc(C(F)(F)F)ccc1F [GW709042A] | 100 | 100 | 99 | 100 | 52 | 100 | 100 | 90 | 100 | 100 | 100 | 70 | 92 | 89 | 98 | 91 | 89 | 93 | 70 | 88 |
| CCS(=O)(=O)c1ccc(OC)c(Nc2ncc(-c3cccc(OC)c3)o2)c1 [GW580509X] | 100 | 100 | 94 | 100 | 100 | 100 | 100 | 91 | 100 | 91 | 97 | 100 | 96 | 100 | 26 | 54 | 96 | 100 | 100 | 37 |
| CN(C)CCNC(=O)Nc1ccc(N(C)c2ccnc(Nc3ccc(CS(C)(=O)=O)cc3)n2)cc1.Cl [GW830900A] | 100 | 94 | 74 | 87 | 85 | 95 | 80 | 84 | 48 | 73 | 74 | 42 | 43 | 77 | 100 | 95 | 17 | 100 | 7.7 | 30 |
| COc1cc2ncn(-c3cc(O[C@H](C)c4ccccc4Cl)c(C(N)=O)s3)c2cc1OC [GSK237701A] | 100 | 90 | 45 | 94 | 68 | 83 | 87 | 75 | 90 | 65 | 100 | 0.4 | 4.3 | 91 | 79 | 92 | 100 | 100 | 100 | 60 |
